Screens (PubChem)
Shown are actives, neighbours in structure and some others; about 27% of the full set was active somewhere.
Cav3 T inh: Cav3.2 calcium influx blockers – cell-based, Fluo-4 calcium fluorescence, FDSS, MLSMR library, primary screen; Voltage-dependent T-type calcium channel subunit alpha-1H (Homo sapiens), O95180; Cav3.2-expressing cells; hits give low values; 100,000 tested, 4% active; AID 449739, 2010; B-score at 10 µM;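 active means single-dose well whose peak fluorescence ratio is a statistical outlier from its plate by either plate-standardised score or position-corrected B-score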
CYP2C9 inhib: blockers of cytochrome P450 2C9 activity – biochemical, luminescence, ADME assay, primary screen; inhibition, % at 5 µM; P11712; CYP2C9 Supersomes, luciferin-H conversion; 96,000 tested, 20% active;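 active means blocking of liver enzyme CYP2C9 beyond about 50% at 5 µM, limit read from the data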
Target sequence (P11712 whole entry, looked up): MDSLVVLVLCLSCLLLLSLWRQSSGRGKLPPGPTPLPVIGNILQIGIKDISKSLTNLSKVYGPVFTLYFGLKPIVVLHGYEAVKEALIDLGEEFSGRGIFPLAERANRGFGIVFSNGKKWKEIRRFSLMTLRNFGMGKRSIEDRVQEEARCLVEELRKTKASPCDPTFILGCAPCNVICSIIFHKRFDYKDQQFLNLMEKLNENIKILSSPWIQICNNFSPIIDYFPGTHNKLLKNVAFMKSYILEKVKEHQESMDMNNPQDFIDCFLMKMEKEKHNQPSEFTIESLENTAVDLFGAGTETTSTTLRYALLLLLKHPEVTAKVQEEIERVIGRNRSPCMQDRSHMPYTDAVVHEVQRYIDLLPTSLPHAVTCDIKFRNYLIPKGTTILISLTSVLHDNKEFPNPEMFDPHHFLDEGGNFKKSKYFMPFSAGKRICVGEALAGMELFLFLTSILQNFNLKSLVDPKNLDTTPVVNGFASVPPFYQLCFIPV
CYP2C19 inhib: blockers of cytochrome P450 2C19 activity – biochemical, luminescence, ADME assay, primary screen; P33261; CYP2C19 Supersomes, luciferin-H EGE luminescence, 30 min; inhibition, % at 5 µM; 96,000 tested, 21% active; AID 778, 2007;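 active means CYP2C19 inhibition above a set limit at 5 µM in the primary screen, cut at about 50% in these data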;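 further: plate controls were negative control wells for no effect and 2.5 mM tranylcypromine positive control for full effect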
CYP2C19 activ: human CYP2C19 activators, primary screen, biochemical, luminescence | recombinant CYP2C19, luciferin-H EGE luminescence; hits give high values; 0 = fully inhibited enzyme, 1 = untreated enzyme | 96,000 tested, under 10 active | AID 1025, 2008 | Cytochrome P450 2C19 (Homo sapiens), P33261 | activation factor at 5 µM;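 active means activation factor of at least 2 at 5 µM in the primary screen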;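 further: 0 = wells with 2.5 mM tranylcypromine and 1 = vehicle-only wells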
CYP2C9 act: human CYP2C9 activators, primary screen, biochemical, luminescence; Cytochrome P450 2C9 (Homo sapiens), P11712; recombinant CYP2C9, luciferin-H conversion; hits give high values; factor 1 = untreated enzyme, 0 = blocked; activation factor at 5 µM; 96,000 tested, 1.4% active; AID 1024, 2008;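 active means activation factor of 2 or more for CYP2C9 at a 5 µM dose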;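 further: 0 = sulfaphenazole-blocked wells and 1 = vehicle-only wells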
The depositor's hits bear a star; . = no result shown.

SMILES	Cav3 T inh	CYP2C9 inhib	CYP2C19 inhib	CYP2C19 activ	CYP2C9 act
O=C(/C=C/c1ccccc1)N1CCN(c2ccc([N+](=O)[O-])c(N3CCOCC3)c2)CC1	-1.9	72*	42	0.6	0.3
CC1CCCCN1CCNS(=O)(=O)c1ccc2c(c1)oc(=O)n2C (stereo not drawn)	0.22	-18	-23	1.2	1.2
COc1ccc(-c2noc(C3CCCN(C(=O)c4ccccc4OC)C3)n2)cc1OC (stereo not drawn)	0.017	17	5	1	0.8
O=C(NC1=NCCS1)c1cccc(S(=O)(=O)N2CCCCC2)c1	.	6	45	0.5	0.9
CC1(C)CC(=O)C=C(NCCN2CCN(C(=O)Nc3ccc(Cl)cc3)CC2)C1	0.32	-9	7	0.9	1.1
COc1ccccc1NS(=O)(=O)c1ccc(O)c(C(N)=O)c1	-0.32	14	100*	0	0.9
C=CCSC1=Nc2sccc2C2=NC(=O)CN12	.	-6	35	0.7	1.1
Cc1cccc(-c2nc(CS(=O)CC(=O)N3CCCCC3)c(C)o2)c1 (stereo not drawn)	0.49	70*	23	0.8	0.3
COc1cc(C2C3=C(CC(C)(C)CC3=O)N(C)C(=O)N2C)cc(OC)c1OC (stereo not drawn)	-0.41	31	-7	1.1	0.7
CCOC(=O)CN1N=C(/C=C/c2ccc(OC)cc2)CCC1=O	0.5	-8	-4	1	1.1
COc1ccc(OC)c2[nH]c(=O)c(CCNC(=O)C(C)C)cc12	0.00023	-16	15	0.8	1.2
O=C(Nc1nccs1)c1cc(S(=O)(=O)N2CCCCC2)ccc1Cl	-0.14	-11	2	1	1.1
O=C(N/N=C\c1cn(-c2ccccc2)nc1-c1ccccc1)c1ccc2c(c1)OCO2	-2.8	65*	54*	0.5	0.4
CN1CCN(S(=O)(=O)c2cccc(S(=O)(=O)c3cccc(S(=O)(=O)N4CCN(C)CC4)c3)c2)CC1	0.84	80*	40	0.6	0.2
O=C(NCCN1CCCCC1)c1cc(OCC(F)(F)F)ccc1OCC(F)(F)F	1.1	0	-1	1	1
O=C(CCS(=O)(=O)c1ccc(Br)s1)NCc1ccc2c(c1)OCO2	1.1	81*	35	0.6	0.2
O=C(CSc1nnc(C2CC2)n1-c1ccccc1)Nc1ccc(N2CCOCC2)cc1	0.74	30	9	0.9	0.7
N#Cc1nc(-c2cccs2)oc1NCc1ccco1	-1.1	90*	76*	0.2	0.1
Cc1cccc(NC(=O)CN(C)S(=O)(=O)c2cnc[nH]2)c1	0.16	93*	90*	0.1	0.1
O=C(NCc1ccccc1)c1cccc(NC(=O)c2ccco2)c1	0.39	85*	56*	0.4	0.1
Cn1c(C(O)c2ccc3c(c2)OCO3)nc2ccccc21 (stereo not drawn)	0.01	62*	97*	0	0.4
COc1cccc(C(=O)O/N=C/c2ccc(Sc3ccc(C)cc3)nc2)c1	0.35	19	10	0.9	0.8
CCCCCOc1ccc(NC(=O)CCCC(=O)O)cc1	-0.32	1	-6	1.1	1
CC1CC(C)CN(C(=O)Cn2c(=O)n(CCCCC(=O)NC3CCCC3)c(=O)c3ccccc32)C1 (stereo not drawn)	2.6	74*	33	0.7	0.3
CCCCOc1ccc(N(CC(=O)NC2CCCC2)C(=O)CCC(=O)Nc2ccccn2)cc1	0.025	.	.	.	.
SMILES	Cav3 T inh	CYP2C9 inhib	CYP2C19 inhib	CYP2C19 activ	CYP2C9 act
CC(=O)NC(=O)c1nnn(Cc2ccccc2)c1NC(C)=O	-0.77	6	-6	1.1	0.9
O=C(CN1C(=O)c2ccccc2C1=O)OC(C(=O)c1ccc(Cl)cc1)c1ccccc1 (stereo not drawn)	-2.7	45	45	0.5	0.6
CCC(C)NC(=O)CN(c1ccc(OC)cc1)S(=O)(=O)c1ccc(NC(C)=O)cc1 (stereo not drawn)	0.016	57*	38	0.6	0.4
CCN(C(=O)c1cc2cc(OC)ccc2oc1=O)c1cccc(C)c1	-0.62	51*	56*	0.4	0.5
CCCCCCc1cc2cc(C(=O)NC)c(=N)oc2cc1O	-9.3*	38	38	0.6	0.6
Cc1cc(Nc2ccc(C)c(Br)c2)n2nc(C)nc2n1	0.13	.	.	.	.
COc1cc(CNc2ccccc2SC)cc(OC)c1OC	-2.8	89*	95*	0.1	0.1
Cc1ccc(-n2c(SCC(=O)Nc3cc(C)on3)nc3c(c2=O)SC(C)C3)cc1 (stereo not drawn)	0.53	34	18	0.8	0.7
COc1cccc(-c2nc(NCCN3CCOCC3)c3ccccc3n2)c1O	1.1	56*	32	0.7	0.4
CCC(C)Sc1nc2c(c(=O)[nH]c(=O)n2C)n1Cc1ccccc1Cl (stereo not drawn)	-4.4	4	2	1	1
CCC1=C2CC[C@H]3C(=O)NC(=O)[C@H]3[C@H]2[C@@]2(Cc3ccccc3)C(=NCC(=O)OC)OC(=O)N2C1=O	0.8	.	.	.	.
CC(NC(=O)C1CCCN(S(=O)(=O)c2cccc3nonc23)C1)c1ccccc1 (stereo not drawn)	-0.47	53*	37	0.6	0.5
COc1ccc(N2CC(C(=O)NCCc3ccc(OC)c(OC)c3)CC2=O)cc1 (stereo not drawn)	.	2	-3	1	1
COC(=O)CSc1nnc(-c2cccc(NC(=O)c3ccc(C)cc3)c2)n1C	0.25	76*	39	0.6	0.2
COc1ccc(C(=O)Nc2cccc(-c3cnc4ccccc4n3)c2)cc1	-0.46	.	.	.	.
Cc1sc(NC(=O)c2ccco2)c(C(c2cccnc2)N2CCC(C)CC2)c1C (stereo not drawn)	-1.5	76*	88*	0.1	0.2
COCCn1c(Sc2ccccc2)nc2c1c(=O)[nH]c(=O)n2C	0.31	4	-7	1.1	1
COc1ccc(N(C(=O)c2ccco2)S(=O)(=O)c2cc(Cl)c(Cl)cc2Cl)cc1	-4.3	94*	97*	0	0.1
CN(C)/C=N/C(=S)Nc1ccc(Br)cc1F	1.1	23	59*	0.4	0.8
CN(C)S(=O)(=O)c1cccc(-c2nnc(SCc3ccc4c(c3)OCCO4)o2)c1	0.12	92*	64*	0.4	0.1
COc1ccc(CNC(=O)c2nnn(Cc3ccc(OC)cc3)c2N)cc1	-5.2*	.	.	.	.
Cc1ccnc(SCC(=O)N2CCN(c3cccc(Cl)c3)CC2)n1	0.85	30	99*	0	0.7
CCN(CC)C(=O)N1CCc2ccccc2C1CN1C(=O)c2ccccc2C1=O (stereo not drawn)	-4.2*	.	.	.	.
COC(=O)CSc1cc(SCC(=O)OC)c(C#N)c(SCC(=O)OC)c1	1.1	52*	38	0.6	0.5
Clc1ccc(C2=CSC3=NCCN23)cc1Cl	-0.59	26	71*	0.3	0.7
COc1ccc(NC(=O)c2cccc(NC(=O)C3C4CC5OC(=O)C3C5C4)c2)c(OC)c1 (stereo not drawn)	-0.033	5	-4	1	1
CCc1nnc(NC(=O)Cn2nnc(-c3ccccc3F)n2)s1	0.25	66*	11	0.9	0.3
